{"source": "PubChem BioAssay (NCI)", "note": "About 83,000 compounds went through this panel and 20% of them were active in at least one assay; those are over-represented in the sample as a whole.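 Each cell line was grown in a 96-well plate and treated with one concentration of compound for 48 hours. Values below 10 were considered active.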 Calls of active or inactive are those of the source.", "data": [{"test_system": "HCT-116 colon", "assay": "NCI-60 one-dose screen, 48 h (100 = growth as untreated, 0 = no growth, -100 = all killed)", "conditions": "10 µM unless noted", "values": [{"smiles": "N/C(=N\\C(N)=N\\c1nc2ccccc2s1)c1cccc(Br)c1", "growth": "61.2% (inactive)"}, {"smiles": "O=C(Nc1ccc(Cl)c(Cl)c1)NS(=O)(=O)c1cnccc1Oc1ccc(F)cc1", "growth": "41.3% (inactive)"}, {"smiles": "Cc1ccc(S(=O)(=O)NC(=O)n2cc(-c3ccncc3)c(-c3ccc(Cl)c(O)c3)n2)cc1", "growth": "96% (inactive)"}, {"smiles": "CCN(CC)CCC(CNc1ccnc2cc(Cl)ccc12)c1ccc(Cl)cc1", "note": "(stereo not given)", "growth": "-26.9% (active)"}, {"smiles": "CCN(CC)CCOc1ccc(Cl)c(C)c1", "growth": "98.5% (inactive)"}, {"smiles": "OC(c1cc2cc(Br)ccc2c2cc(Br)ccc12)C1CCCCN1", "note": "(stereo not given)", "growth": "-72.7% (active)"}, {"smiles": "CCN(CC)CCC(CNc1ccnc2cc(Cl)ccc12)c1ccccc1", "note": "(stereo not given)", "growth": "28.3% (inactive)"}, {"smiles": "CCCCCCCCCCCCNC(=O)[C@H]1CSC(c2cc3ccccc3s2)N1", "note": "(stereo not given in full)", "growth": "-80% (active)"}, {"smiles": "CCCCCCN1CSC(=S)N(CCCCCC)C1", "growth": "86% (inactive)"}, {"smiles": "CC1(c2ccc(Cl)cc2)OC(=O)CC(=O)O1", "growth": "100% (inactive)"}, {"smiles": "O=C(NS(=O)(=O)c1ccc2ccccc2c1)n1cc(-c2ccncc2)c(-c2ccc(Cl)c(O)c2)n1", "growth": "39.2% (inactive)"}, {"smiles": "CN(C)CCOC(=O)Nc1ccccc1Cl", "growth": "103% (inactive)"}, {"smiles": "Cc1c(C(=O)/C=C/c2csc3ccccc23)[n+](=O)c2ccccc2n1[O-]", "growth": "16% (inactive)"}, {"smiles": "CN(C)CCCN(c1nc(C(Cl)(Cl)Cl)ns1)c1nc(C(Cl)(Cl)Cl)ns1", "growth": "21.2% (inactive)"}, {"smiles": "CC[N+](CC)=c1cc2oc3cc(N(C)C)ccc3nc-2cc1C", "growth": "7.17% (active)"}, {"smiles": "CCN(CC)CCC(CNc1c2ccc(Cl)cc2nc2ccc(OC)cc12)c1ccccc1", "note": "(stereo not given)", "growth": "-36% (active)"}, {"smiles": "CN1CCN(Cc2ccc(NC(=O)c3nc4ccc5[nH]ncc5c4c4c3CCC4)cc2C(F)(F)F)CC1", "growth": "-94.2% (active)"}, {"smiles": "COc1ccc(N=Cc2c(O)ccc3c2oc2cc(Cl)c(O)c(Cl)c23)cc1", "growth": "91.5% (inactive)"}, {"smiles": "O=C(O)C1CCCCN1c1nc(Cl)nc(Cl)n1", "note": "(stereo not given)", "growth": "111% (inactive)"}, {"smiles": "C=CCn1c2ccccc2c2c3c(c4c5ccccc5n(CC=C)c4c21)C(=O)N(O)C3=O", "growth": "22.3% (inactive)"}, {"smiles": "Nc1cccc(Cl)c1N", "growth": "100% (inactive)"}, {"smiles": "O=C(NS(=O)(=O)c1ccccc1)n1cc(-c2ccncc2)c(-c2ccc(Cl)c(O)c2)n1", "growth": "89.1% (inactive)"}, {"smiles": "Cc1csc(NC(c2ccc(Br)cc2)c2c(C)nc3ccccn23)n1", "note": "(stereo not given)", "growth": "59.8% (inactive)"}, {"smiles": "O=S(=O)(c1ccc(OCCO)cc1)c1ccc(OCCO)cc1", "growth": "101% (inactive)"}, {"smiles": "COc1cc(-c2nn(C(=O)NS(=O)(=O)c3ccccc3)cc2-c2ccncc2)ccc1Cl", "growth": "84.6% (inactive)"}, {"smiles": "N=c1ccc2nc3ccc(N)cc3sc-2c1", "growth": "1.01% (active)"}, {"smiles": "Cc1ccc(Cc2c(C=O)nc(N)[nH]c2=O)c2ccccc12", "growth": "88.2% (inactive)"}, {"smiles": "CCN(CC)CCCC(C)Nc1c2ccc(Cl)cc2nc2cc(OC)c(OC)cc12", "note": "(stereo not given)", "growth": "-42.5% (active)"}, {"smiles": "CCCCCCCCCCCCNC(=O)[C@H]1CSC(c2ccsc2)N1", "note": "(stereo not given in full)", "growth": "-48.3% (active)"}, {"smiles": "CC(C)(C)NCCC(O)c1cc2c(Cl)cc(Cl)cc2c2cc(C(F)(F)F)ccc12", "note": "(stereo not given)", "growth": "-80.3% (active)"}, {"smiles": "COc1cc2c(cc1O)CCN1C[C@@H](CC(C)C)[C@@H](O)C[C@@H]21", "growth": "101% (inactive)"}, {"smiles": "Nc1ccc(C(=O)CSc2nc3ccccc3[nH]2)cc1", "growth": "97.3% (inactive)"}, {"smiles": "CCCC(=O)Oc1ccc(/C(=C(\\C)c2ccccc2)c2ccc(OCCN(CC)CC)cc2)cc1", "growth": "47.8% (inactive)"}, {"smiles": "C/C=C(\\C)C(C(=O)NC1CCCCC1)N(C(=O)C1CCc2cc(F)ccc2O1)c1ccc(Cl)cc1", "note": "(stereo not given)", "growth": "103% (inactive)"}, {"smiles": "Cn1ccc(=O)c(S(N)(=O)=O)c1", "growth": "102% (inactive)"}, {"smiles": "O=c1[nH]c(NCc2ccccc2)nc2nc(Nc3ccc(NC(=S)Nc4ccccc4)cc3)nc(-c3ccc(O)cc3O)c12", "growth": "99.2% (inactive)"}, {"smiles": "COc1ccc(-n2c(-c3ccccc3)c(-c3ccccc3)c3c(SCC(=O)N/N=C/c4ccc(Cl)cc4)ncnc32)cc1", "growth": "87.8% (inactive)"}, {"smiles": "COc1ccc(S(=O)(=O)NCCCNc2nccc(-c3c(-c4cccc([N+](=O)[O-])c4)nc4sccn34)n2)cc1", "growth": "48.7% (inactive)"}]}, {"test_system": "HCC-2998 colon", "assay": "NCI-60 one-dose screen, 48 h (100 = growth as untreated, 0 = no growth, -100 = all killed)", "conditions": "10 µM unless noted", "values": [{"smiles": "COc1cccc(CC(C)=C(c2ccc(OCCN(C)C)cc2)c2ccc(OCCN(C)C)cc2)c1", "growth": "-15.3% (active)"}, {"smiles": "N/C(=N\\C(N)=N\\c1nc2ccccc2s1)c1cccc(Br)c1", "growth": "108% (inactive)"}, {"smiles": "O=C(Nc1ccc(Cl)c(Cl)c1)NS(=O)(=O)c1cnccc1Oc1ccc(F)cc1", "growth": "76.7% (inactive)"}, {"smiles": "CCN(CC)CCC(CNc1ccnc2cc(Cl)ccc12)c1ccc(Cl)cc1", "note": "(stereo not given)", "growth": "-64.8% (active)"}, {"smiles": "CCN(CC)CCOc1ccc(Cl)c(C)c1", "growth": "90.6% (inactive)"}, {"smiles": "OC(c1cc2cc(Br)ccc2c2cc(Br)ccc12)C1CCCCN1", "note": "(stereo not given)", "growth": "-81.5% (active)"}, {"smiles": "CCN(CC)CCC(CNc1ccnc2cc(Cl)ccc12)c1ccccc1", "note": "(stereo not given)", "growth": "68.2% (inactive)"}, {"smiles": "CCCCCCCCCCCCNC(=O)[C@H]1CSC(c2cc3ccccc3s2)N1", "note": "(stereo not given in full)", "growth": "61.4% (inactive)"}, {"smiles": "CCCCCCN1CSC(=S)N(CCCCCC)C1", "growth": "96.6% (inactive)"}, {"smiles": "CC1(c2ccc(Cl)cc2)OC(=O)CC(=O)O1", "growth": "102% (inactive)"}, {"smiles": "CN(C)CCOC(=O)Nc1ccccc1Cl", "growth": "111% (inactive)"}, {"smiles": "Cc1c(C(=O)/C=C/c2csc3ccccc23)[n+](=O)c2ccccc2n1[O-]", "growth": "78.5% (inactive)"}, {"smiles": "CN(C)CCCN(c1nc(C(Cl)(Cl)Cl)ns1)c1nc(C(Cl)(Cl)Cl)ns1", "growth": "-12.9% (active)"}, {"smiles": "CC[N+](CC)=c1cc2oc3cc(N(C)C)ccc3nc-2cc1C", "growth": "32.3% (inactive)"}, {"smiles": "CCN(CC)CCC(CNc1c2ccc(Cl)cc2nc2ccc(OC)cc12)c1ccccc1", "note": "(stereo not given)", "growth": "-72% (active)"}, {"smiles": "CN1CCN(Cc2ccc(NC(=O)c3nc4ccc5[nH]ncc5c4c4c3CCC4)cc2C(F)(F)F)CC1", "growth": "-10.5% (active)"}, {"smiles": "COc1ccc(N=Cc2c(O)ccc3c2oc2cc(Cl)c(O)c(Cl)c23)cc1", "growth": "88.7% (inactive)"}, {"smiles": "O=C(O)C1CCCCN1c1nc(Cl)nc(Cl)n1", "note": "(stereo not given)", "growth": "101% (inactive)"}, {"smiles": "C=CCn1c2ccccc2c2c3c(c4c5ccccc5n(CC=C)c4c21)C(=O)N(O)C3=O", "growth": "36.5% (inactive)"}, {"smiles": "Nc1cccc(Cl)c1N", "growth": "84.2% (inactive)"}, {"smiles": "O=C(NS(=O)(=O)c1ccccc1)n1cc(-c2ccncc2)c(-c2ccc(Cl)c(O)c2)n1", "growth": "127% (inactive)"}, {"smiles": "Cc1csc(NC(c2ccc(Br)cc2)c2c(C)nc3ccccn23)n1", "note": "(stereo not given)", "growth": "117% (inactive)"}, {"smiles": "O=S(=O)(c1ccc(OCCO)cc1)c1ccc(OCCO)cc1", "growth": "104% (inactive)"}, {"smiles": "COc1cc(-c2nn(C(=O)NS(=O)(=O)c3ccccc3)cc2-c2ccncc2)ccc1Cl", "growth": "109% (inactive)"}, {"smiles": "N=c1ccc2nc3ccc(N)cc3sc-2c1", "growth": "53.2% (inactive)"}, {"smiles": "Cc1ccc(Cc2c(C=O)nc(N)[nH]c2=O)c2ccccc12", "growth": "101% (inactive)"}, {"smiles": "CCN(CC)CCCC(C)Nc1c2ccc(Cl)cc2nc2cc(OC)c(OC)cc12", "note": "(stereo not given)", "growth": "18.1% (inactive)"}, {"smiles": "CCCCCCCCCCCCNC(=O)[C@H]1CSC(c2ccsc2)N1", "note": "(stereo not given in full)", "growth": "11% (inactive)"}, {"smiles": "CC(C)(C)NCCC(O)c1cc2c(Cl)cc(Cl)cc2c2cc(C(F)(F)F)ccc12", "note": "(stereo not given)", "growth": "-83% (active)"}, {"smiles": "COc1cc2c(cc1O)CCN1C[C@@H](CC(C)C)[C@@H](O)C[C@@H]21", "growth": "102% (inactive)"}, {"smiles": "Nc1ccc(C(=O)CSc2nc3ccccc3[nH]2)cc1", "growth": "100% (inactive)"}, {"smiles": "CCCC(=O)Oc1ccc(/C(=C(\\C)c2ccccc2)c2ccc(OCCN(CC)CC)cc2)cc1", "growth": "83.2% (inactive)"}, {"smiles": "C/C=C(\\C)C(C(=O)NC1CCCCC1)N(C(=O)C1CCc2cc(F)ccc2O1)c1ccc(Cl)cc1", "note": "(stereo not given)", "growth": "94.9% (inactive)"}, {"smiles": "Cn1ccc(=O)c(S(N)(=O)=O)c1", "growth": "102% (inactive)"}, {"smiles": "O=c1[nH]c(NCc2ccccc2)nc2nc(Nc3ccc(NC(=S)Nc4ccccc4)cc3)nc(-c3ccc(O)cc3O)c12", "growth": "113% (inactive)"}, {"smiles": "COc1ccc(-n2c(-c3ccccc3)c(-c3ccccc3)c3c(SCC(=O)N/N=C/c4ccc(Cl)cc4)ncnc32)cc1", "growth": "93.2% (inactive)"}, {"smiles": "COc1ccc(S(=O)(=O)NCCCNc2nccc(-c3c(-c4cccc([N+](=O)[O-])c4)nc4sccn34)n2)cc1", "growth": "82.1% (inactive)"}]}]}
